Compound activity: PubChem, National Center for Advancing Translational Sciences (NCATS)
The full list was thinned out, with hits kept by preference.
MARV entry inh: Marburg virus entry inhibition. Marburg virus pseudotyped entry inhibition, cell reporter. Potency, µM (top dose mostly 37.8 µM), for the others: at the highest dose activity change, negative = inhibition, actives largely listed as inhibitors. hit rate 1.8% among 300,000. AID 540276; calls by dose curve; tested in HEK293 cells; note: potency is the fitted concentration of half-maximal effect; % is set by controls: 0 for no effect and ±100 for the full control effect
CHX counter: counter-screen hit for Shiga toxin inhibitors, cycloheximide. cell reporter, cycloheximide protein synthesis inhibition counterscreen. max response, %. hit rate 12% among 300,000. AID 2314; in the data active = max response mostly above about 13%, no sharp cut-off; inactive = mostly below about 14%; note: read at 38.3 µM for the half of the compounds with a filed dose; 0% is about no effect
LASV entry inh: Lassa virus entry inhibition; Lassa virus pseudotype entry inhibition, cell reporter; Potency, µM (highest dose often 37.9 µM), for the others: at the highest dose activity change, negative = inhibition, most hits filed as inhibitors; hit rate 1.2% among 300,000; calls by dose curve; tested in HEK293 cells; note: potency is the fitted concentration of half-maximal effect; % is set by controls: 0 for no effect and ±100 for the full control effect; nearly all actives have a fitted effect of over 50% in size
AMA1 RON2 block: disrupts binding of P. falciparum AMA1 to RON2; AlphaScreen AMA1-biotinylated RON2 peptide binding; Potency, µM (doses to about 58.2 µM), for inactives: at the top dose activity change, negative = inhibition, hits mostly inhibitors; hit rate 0.2% among 360,000; AID 720542; active = well fitted inhibition curve with a large enough effect; inconclusive = small, poorly fitted or top-dose-only effect; inactive = no such curve, though single readings can be large or run the other way;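 note: potency is the fitted concentration of half-maximal effect; 0% = vehicle wells and -100% = peptide control; nearly all actives have a fitted effect of over 45% in size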
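AMA1 (3D7) with his tag at 25 nM final met compounds first, then biotinylated RON2 peptide at 25 nM; detection used donor plus acceptor beads, 10 µg/mL apiece, read by AlphaScreen after 30 min at room temperature.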
Shiga inhibitor: blocks Shiga toxin action in Vero cells; Vero cells, Shiga toxin protein synthesis inhibition reporter; inhibition, % at 38.7 µM; hit rate 9.2% among 290,000; in the data active = inhibition mostly above about 28%, no sharp cut-off; inactive = mostly below about 43%; note: 0% is about no effect
* marks the source's active call; other numbers are inactive results; ? = inconclusive; / = not tested or not shown; [ ] = dose if it differs, or a comment.

SMILES	MARV entry inh	CHX counter	LASV entry inh	AMA1 RON2 block	Shiga inhibitor
Cc1ccc(C)c(NC(=O)CSc2nncn3c2cc2sccc23)c1	/	/	0%[46.1 µM]	/	/
C/C(=N\NC(=O)c1ccoc1C)c1ccccc1	?	44*	3%	85%	64*
CS(=O)(=O)c1ccc2nc(NC(=O)Nc3ccccc3F)sc2c1	/	61*	/	-2%	73*
COc1ccc(C(NC(=O)C2CCN(CCOc3ccc(Cl)cc3)CC2)c2cccs2)cc1 (stereo not given)	/	/	/	0%	/
O=C(O)c1ccc2c(c1)C(=O)N([C@H](Cc1ccc3ccccc3c1)C(=O)O)C2=O	/	-6	/	/	12
CS(=O)(=O)c1ccc2nc(NC(=O)Nc3cccc(Cl)c3)sc2c1	?	31*	?	-3%	107*
CCOCCCNC(=O)CCn1nc(-c2ccc(Cl)cc2)ccc1=O	/	3	/	0%	-3
COc1cccc(CNC(=O)c2cc(S(=O)(=O)N3CCCCC3)cn2C)c1	/	/	4%[46.1 µM]	/	/
CCc1ccc(NC(=O)Nc2cnccn2)cc1	/	47*	/	-7%	102*
O=C1Nc2c(c(=O)[nH]c(=O)n2-c2ccc(Cl)cc2)C1(NS(=O)(=O)c1ccccc1)C(F)(F)F (stereo not given)	-6%[46.1 µM]	/	7%[46.1 µM]	/	/
Cc1ccc(C(=O)Nc2cccnc2)cc1C	/	/	/	-5%	/
CSCCC(NC(=O)C1CCCCC1)C(=O)Nc1ccc(F)c(Cl)c1 (stereo not given)	?	/	23%[46.1 µM]	/	/
COc1ccc(NC(=O)NC2CCCc3ccccc32)cc1OC (stereo not given)	/	33*	/	-10%	31*
CN1C(=O)/C(=C\N2CCc3ccccc32)C(=O)NC1=S	0%	13*	10%	8%[2.32 µM]	14
Cc1ccc(C(=O)Nc2cccc(C(=O)O)c2)cc1S(=O)(=O)N1CCOCC1	?	24*	?	5%	39
O=C(Nc1ccc([N+](=O)[O-])cc1)Nc1ccon1	?	-1	-9%[46.1 µM]	-2%	-5
Cc1ccc(C(=O)Nc2ccncc2)cc1S(=O)(=O)N1CCCCC1	/	/	/	129%	/
COc1ccc(C)cc1NC(=O)NC1CCCc2ccccc21 (stereo not given)	2%[46.1 µM]	-4	12%[46.1 µM]	5%	-3
Cc1ccc(C(=O)Nc2cccnc2)cc1S(=O)(=O)N1CCCC1	4%	20*	2%	-1%	31
Cc1cc(C(=O)Nc2cccnc2)cs1	10%	12*	40%[14.3 µM]	0%	15
CC(C)C(=O)Nc1nc2ccc(S(C)(=O)=O)cc2s1	5%[46.1 µM]	27	?	57%	28
CC(C)(C)c1ccc(C(=O)Nc2cccc(C(=O)N3CCOCC3)c2)cc1	/	45*	/	0%	57*
Cc1ccc(C(=O)Nn2cnnc2)cc1	/	-5	/	-7%	-8
CC(=O)c1cccc(NC(=O)c2ccc(C)c(S(=O)(=O)N3CCOCC3)c2)c1	-6%[46.1 µM]	1	/	-11%	2
O=C(Nc1ccccc1)c1ccc(NCc2ccco2)c(S(=O)(=O)N2CCOCC2)c1	6%	10.0*	?	5%	16
SMILES	MARV entry inh	CHX counter	LASV entry inh	AMA1 RON2 block	Shiga inhibitor
Cc1ccc(C(=O)Nc2cccnc2)cc1Cl	12%	26*	19%	-6%	41*
C/C(=N/NC(=O)c1ccoc1C)c1ccc(NC(=O)C2CCCC2)cc1	-12%	58*	?	45%	65*
Cc1ccc(C(=O)Nc2cccnc2)cc1S(=O)(=O)N1CCCCC1	?	2	-8%	19%	-5
CS(=O)(=O)c1ccc2nc(NC(=O)c3ccccc3)sc2c1	?	28*	?	0%	39*
COc1ccccc1OCC(=O)N1CCCCCC1	/	/	/	8%	/
CC(C)(C)C(=O)Nc1nc2ccc(S(C)(=O)=O)cc2s1	3%[46.1 µM]	36*	0%	0%	78*
COc1ccc(NC(=O)NC2CCCc3ccccc32)cc1 (stereo not given)	?	16*	?	40%	19
Cc1ccc(OCC(=O)N2CCCCC2)c(Br)c1	18%	38*	-5%	8%	63*
CCNC(=O)C1(C)CCN(C(=O)c2cccs2)C1 (stereo not given)	/	/	/	-14%	/
Cc1ccc(C(=O)Nc2cccc(C(=O)O)c2)cc1S(=O)(=O)N1CCCCC1	?	87*	?	3%	132*
CC(C)(C)c1ccc(OCC(=O)N2CCCCCC2)c(Br)c1	1%[46.1 µM]	43*	?	-17%	120*
CCN1C(=S)NC(c2cccs2)C(C(=O)OC)=C1C (stereo not given)	38%[14.2 µM]	/	?	/	/
Cc1ccnc2nc(NC(=O)c3ccccc3Cl)nn12	2%[46.1 µM]	/	-2%[46.1 µM]	/	/
